{
  "source": "PubChem BioAssay AID2104",
  "about": "(National Center for Advancing Translational Sciences (NCATS), 2010)",
  "note": "Inconclusive results are not listed. The source made the active and inactive calls. Calls follow the shape of the full dose curve.",
  "data": [
    {"molecular_target": "Thyrotropin receptor (Homo sapiens) (UniProt P16473)", "sequence (P16473 whole entry, looked up)": "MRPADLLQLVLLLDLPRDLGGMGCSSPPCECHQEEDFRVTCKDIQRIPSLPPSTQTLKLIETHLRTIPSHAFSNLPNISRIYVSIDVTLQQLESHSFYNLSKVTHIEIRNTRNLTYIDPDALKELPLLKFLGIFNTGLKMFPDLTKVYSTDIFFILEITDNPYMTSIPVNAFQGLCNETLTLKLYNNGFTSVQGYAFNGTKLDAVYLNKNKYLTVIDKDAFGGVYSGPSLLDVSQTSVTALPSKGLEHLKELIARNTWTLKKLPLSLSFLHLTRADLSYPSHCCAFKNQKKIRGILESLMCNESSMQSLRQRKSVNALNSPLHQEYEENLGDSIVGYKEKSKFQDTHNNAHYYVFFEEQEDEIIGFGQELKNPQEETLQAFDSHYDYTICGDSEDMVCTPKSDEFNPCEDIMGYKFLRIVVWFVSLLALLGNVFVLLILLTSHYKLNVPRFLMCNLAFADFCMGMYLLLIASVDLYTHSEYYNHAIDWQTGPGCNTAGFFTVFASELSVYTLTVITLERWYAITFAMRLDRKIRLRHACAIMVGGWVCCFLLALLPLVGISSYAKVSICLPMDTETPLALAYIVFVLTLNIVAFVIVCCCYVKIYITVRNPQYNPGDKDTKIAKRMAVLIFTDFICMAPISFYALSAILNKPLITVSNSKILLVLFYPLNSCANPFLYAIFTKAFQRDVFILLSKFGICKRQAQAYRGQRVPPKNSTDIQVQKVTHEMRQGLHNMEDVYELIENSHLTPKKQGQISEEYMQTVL", "experiment": "Secondary Concentration-Response Assay for Agonists of the Thyroid Stimulating Hormone Receptor: ELISA Activity Detection", "settings": "HEK293-TSHR cells, cAMP ELISA luminescence, 1 h", "from_the_text": "NIH Chemical Genomics Center [NCGC] NIH Molecular Libraries Screening Centers Network [MLSCN] MLSCN Grant: 1 X01 MH080680-01 PI Name: Dr. Marvin Gershengorn, NIH NCGC Assay Overview: Confirmation of Thyroid Stimulating Hormone Receptor Agonists TSH is an alpha/beta heterodimeric glycoprotein hormone secreted from the anterior pituitary gland which belongs to the glycoprotein hormone family. The actions of TSH are mediated by a seven-transmembrane receptor, which upon TSH binding couples preferentially to the G-alpha (s) protein (Gs), resulting in activation of adenylate cyclase and increase in cyclic adenosine 3', 5' monophosphate (cAMP). The TSH receptor (THSR) is mainly expressed in thyroid follicular cells and regulates their growth and function. Recombinant TSH is used to activate TSHR in patients with thyroid cancer receiving thyroid hormone suppression therapy and to screen for residual tumor after surgery, but it is expensive and must be administered intramuscularly. An orally active small molecule TSHR agonist would serve as an invaluable research tool for studying TSHR pharmacology and physiology, and would have multiple advantages in therapeutic settings. However, no selective small molecule agonist of the TSH receptor exists, and no small molecule screen for TSHR agonists has ever been reported. A confirmatory assay of putative TSHR agonists was conducted on a HEK 293 cell line stably expressing the TSHR, using an orthogonal detection technology to measure cAMP stimulation: an ELISA based cAMP competition assay using cAMP-Screen Direct System (Applied Biosystems, Foster City , CA).\nNCGC Assay Protocol Summary: HEK 293 cells expressing TSHR were cultured for 24 h before incubation for 1 h in serum-free DMEM containing 1 mM 3-isobutyl-1-methylxanthine (IBMX) (SIGMA) and small molecule ligands in a humidified 5% CO2 incubator at 37C. Following aspiration of the medium, cells were lysed using lysis buffer of the cAMP-Screen DirectTM System (Applied Biosystems). The cAMP content of the cell lysate was determined using the method described in the manufacturer#s protocol. An enzyme substrate with a luminescent enhancer generates glow light emission kinetics. Light signal intensity, which is inversely proportional to the cAMP level in the sample, is measured in a luminometer (Perkin Elmer, 1420 Multilabel, Victor 3) for 3 seconds/well 30 min after substrate addition. Potencies (i.e., EC50) of the ligands were obtained from dose-response curves by data analysis with GraphPad Prism 4 software for Windows.", "values": [
      {"smiles": "COc1ccc(C2Nc3ccccc3C(=O)N2Cc2ccccc2)cc1COc1cccc(F)c1", "note": "(stereo unspecified)", "outcome": "inactive"},
      {"smiles": "COc1ccc(C2Nc3ccccc3C(=O)N2Cc2ccccc2)cc1CSc1ccc(NC(C)=O)cc1", "note": "(stereo unspecified)", "Potency": "80 nM (active)"},
      {"smiles": "COc1ccc(C2Nc3ccccc3C(=O)N2CCCN(C)C)cc1COc1ccc(NC(C)=O)cc1", "note": "(stereo unspecified)", "outcome": "inactive"},
      {"smiles": "COc1ccc(C2Nc3cccc(O)c3C(=O)N2Cc2ccccc2)cc1COc1ccc(NC(C)=O)cc1", "note": "(stereo unspecified)", "Potency": "90 nM (active)"},
      {"smiles": "COc1ccc(C2Nc3ccccc3C(=O)N2Cc2ccccc2)cc1COc1ccc(NC(C)=O)cc1", "note": "(stereo unspecified)", "Potency": "290 nM (active)"},
      {"smiles": "COc1ccc(-c2nc3ccccc3c(=O)n2Cc2ccccc2)cc1COc1ccc(NC(C)=O)cc1", "Potency": "960 nM (active)"},
      {"smiles": "COc1ccc(-c2nc3cccc(O)c3c(=O)n2Cc2ccccc2)cc1COc1ccc(NC(C)=O)cc1", "Potency": "550 nM (active)"},
      {"smiles": "COc1ccc(C2Nc3ccccc3C(=O)N2CCc2ccccc2)cc1COc1ccc(NC(C)=O)cc1", "note": "(stereo unspecified)", "Potency": "430 nM (active)"},
      {"smiles": "COc1ccc(C2Nc3cccc(F)c3C(=O)N2Cc2ccccc2)cc1COc1ccc(NC(C)=O)cc1", "note": "(stereo unspecified)", "Potency": "280 nM (active)"},
      {"smiles": "COc1ccc(-c2nc3ccccc3c(=O)n2Cc2ccco2)cc1COc1ccc(NC(C)=O)cc1", "Potency": "930 nM (active)"},
      {"smiles": "COc1ccc(C2NC(=O)c3ccccc3N2)cc1COc1ccc(NC(C)=O)cc1", "note": "(stereo unspecified)", "outcome": "inactive"},
      {"smiles": "COc1ccc(C2Nc3ccccc3C(=O)N2CCO)cc1COc1ccc(NC(C)=O)cc1", "note": "(stereo unspecified)", "outcome": "inactive"},
      {"smiles": "COc1ccc(C2Nc3cccc(O)c3C(=O)N2Cc2ccccc2)cc1CSc1ccc(NC(C)=O)cc1", "note": "(stereo unspecified)", "Potency": "18 nM (active)"},
      {"smiles": "CCCCN1C(=O)c2ccccc2NC1c1ccc(OC)c(COc2ccc(NC(C)=O)cc2)c1", "note": "(stereo unspecified)", "Potency": "830 nM (active)"},
      {"smiles": "O=C1c2ccccc2NC(c2ccccc2)N1Cc1ccco1", "note": "(stereo unspecified)", "outcome": "inactive"},
      {"smiles": "COc1ccc(C2Nc3cccc(NS(C)(=O)=O)c3C(=O)N2Cc2ccccc2)cc1COc1ccc(NC(C)=O)cc1", "note": "(stereo unspecified)", "Potency": "980 nM (active)"},
      {"smiles": "COc1ccc(C2Nc3cccc(O)c3C(=O)N2Cc2ccccc2)cc1", "note": "(stereo unspecified)", "outcome": "inactive"},
      {"smiles": "COc1ccc(C2Nc3ccc(O)cc3C(=O)N2Cc2ccccc2)cc1COc1ccc(NC(C)=O)cc1", "note": "(stereo unspecified)", "Potency": "330 nM (active)"},
      {"smiles": "COc1ccc(C2Nc3ccccc3C(=O)N2Cc2ccco2)cc1COc1ccccc1", "note": "(stereo unspecified)", "outcome": "inactive"},
      {"smiles": "COCc1cc(C2Nc3ccccc3C(=O)N2Cc2ccccc2)ccc1OC", "note": "(stereo unspecified)", "outcome": "inactive"},
      {"smiles": "COc1ccc(C2Nc3ccccc3C(=O)N2Cc2ccccc2)cc1COc1ccc(C#N)cc1", "note": "(stereo unspecified)", "outcome": "inactive"}
    ]}
  ]
}
